Source: PubChem BioAssay (Tox21)
Records with an inconclusive call do not appear. A number with no mark means an inactive call. The call rests on the fitted dose curve; in most records, active means well fitted activation curve with a large enough effect in the repeat runs; inconclusive means weak or mixed curves; inactive means flat fitted curve, though single readings scatter.

Test: A CellTox Green Cytotoxicity Assay to monitor cytotoxicity in HEK293 cells - 8 hour (AID 1224884); further: nearly all actives have a fitted effect of over 35% in size
Settings: CellTox Green fluorescence; series mostly up to 76.8 µM; cytotoxicity increase: at the top concentration
How it was run: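 Tox21 screen in HEK293: membrane-impermeant cyanine dye fluoresces on binding dead-cell DNA; compound pinned 5 h post-seeding, plates held at 37 C, signal read repeatedly through 40 h.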
On the % scale 0 is the no-effect control and ±100 the full control effect.

| Structure (SMILES) | cytotoxicity increase |
| --- | --- |
| CN(Cc1ccc(C(C)(C)C)cc1)Cc1cccc2ccccc12 | 17.4% [at 35.3 µM] |
| COc1ccc(-c2nc3ccc(C4=NNC(=O)CC4C)cc3[nH]2)cc1 (stereo unspecified) | -14.7% [at 35.3 µM] |
| CN1CCC(=C2c3ccccc3Sc3ccccc32)CC1 | 1.25% [at 35.3 µM] |
| CCCCC(=O)OCC(=O)[C@H]1[C@H](C)C[C@H]2[C@@H]3C[C@H](F)C4=CC(=O)C=C[C@]4(C)[C@@]3(F)[C@@H](O)C[C@@]21C | 1.68% [at 35.3 µM] |
| Clc1ccc2c(c1)CCc1cccnc1C2=C1CCNCC1 | -19.6% [at 35.3 µM] |
| CCn1cc(C(=O)O)c(=O)c2cnc(N3CCNCC3)nc21 | 2.62% [at 35.3 µM] |
| CCOc1ccc(N=Nc2ccc(/C=C/c3ccc(N=Nc4ccc(OCC)cc4)cc3S(=O)(=O)O)c(S(=O)(=O)O)c2)cc1 | -25.4% |
| COc1cc(C(=O)OCCCN2CCCN(CCCOC(=O)c3cc(OC)c(OC)c(OC)c3)CC2)cc(OC)c1OC | 16% [at 35.3 µM] |
| NS(=O)(=O)c1ccc(N2CCCCS2(=O)=O)cc1 | -1.77% [at 35.3 µM] |
| CCCCCCCC/C=C\CCCCCCCC(=O)OCC | -2.89% |
| Nc1cc(C(=O)O)c(O)c(S(=O)(=O)O)c1 | 1.84% |
| C/C=C/C(=O)CC | 1.29% [at 15.8 µM] |
| ClCCOCCOCCCl | -14.2% |
| CCN(CC)CCNC(=O)c1cc(Br)c(N)cc1OC | 0.475% [at 35.3 µM] |
| O=C(O)C(S)C(S)C(=O)O (stereo unspecified) | -15.4% [at 35.3 µM] |
| O=[N+]([O-])c1ccc2[nH]ncc2c1 | 1.05% |

| Structure (SMILES) | cytotoxicity increase |
| --- | --- |
| CCCCCCCCCCO[C@@H]1O[C@H](CO)[C@@H](O)[C@H](O)[C@H]1O | 24% |
| CCO[Si](CCCCl)(OCC)OCC | 9.67% |
| Nc1ncn([C@H]2C[C@H](O)[C@@H](CO)O2)c(=O)n1 | -1.96% [at 35.3 µM] |
| O=C1OC(=O)C2C3C=CC(C3)C12 (stereo unspecified) | -12.3% |
| CCCCCCCCO[C@@H]1O[C@H](CO)[C@@H](O)[C@H](O)[C@H]1O | -28% |
| C/C(=C(\CCOP(=O)(O)O)SC(=O)c1ccccc1)N(C=O)Cc1cnc(C)nc1N | -3.85% [at 6.97 µM] |
| CCN(CC)CCOC(=O)C(c1ccccc1)C1CCCCC1 (stereo unspecified) | -0.179% [at 35.3 µM] |
| CCCCOC(=O)CCCCCCCC(=O)OCCCC | -1.35% |
| CN1C[C@H]2c3ccccc3Oc3ccc(Cl)cc3[C@@H]2C1 | 9.95% [at 35.3 µM] |
| O=C(O)c1ccccc1Cl | -8.86% |
| Cc1cc(N)c2cc(NC(=O)Nc3ccc4nc(C)cc(N)c4c3)ccc2n1 | -30.1% [at 35.3 µM] |
| O=C1CCC(=O)O1 | -1.68% |
| O=C(NCCO[N+](=O)[O-])c1cccnc1 | -3.97% [at 35.3 µM] |
| CCN(CC)CCOC(=O)C(Cc1cccc2ccccc12)CC1CCCO1 (stereo unspecified) | 1.83% [at 35.3 µM] |
| CCc1cc(C2=C(C(=O)O)N(c3ccccc3C(F)(F)F)S(=O)(=O)c3ccccc32)cc2c1OCO2 | -3.68% |
